Experimental data published in PubChem BioAssay AID1159580 (chemical genetic matrix, 2015).
Several values for one entry are separate records, joined by “and”; a condition that tells them apart may be missing. Equal entries are not always repeated. Out of some 5,500 compounds screened, about 2,000 (36%) were called active. Inconclusive results (about 18%) are left out. No stated cut-off is given here; in the data, active means normalized growth mostly below about 0.91 (no sharp cut-off); inconclusive means no clear call, values can overlap the other calls; inactive means mostly above about 0.92. The list shows a part of the results.

Test: chemical genetic growth profiling, strain panel (AID 1159580);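 further: tested at 20 µM; growth read once vehicle control cultures reached saturation at 30 °C; 1 = growth at the plate median or of vehicle wells; lower values mean less growth of the strain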
Settings: S. cerevisiae deletion strains, growth OD

Measured: normalized growth

O=C(O)c1cccnc1
inactive: locus YAL013W, strain DEP1, active compounds read low 0.987 | locus YAL021C, strain ccr4, active compounds read low 1 | locus YAL026C, strain drs2, active compounds read low 0.993 | locus YAL030W, strain snc1, active compounds read low 0.994 | locus YBL061C, strain skt5, active compounds read low 1.02 | locus YBR009C, strain hhf1, active compounds read low 1.01 | locus YBR021W, strain FUR4, active compounds read low 1.02 | locus YBR023C, strain chs3, active compounds read low 1.01 | locus YBR171W, strain sec66, active compounds read low 0.997 | locus YBR229C, strain ROT2, active compounds read low 0.96 | locus YBR231C, strain swc5, active compounds read low 0.996 | locus YBR279W, strain paf1, active compounds read low 1 | locus YCL011C, strain gbp2, active compounds read low 0.984 | locus YCL016C, strain dcc1, active compounds read low 1.03 | locus YCL029C, strain bik1, active compounds read low 1.01 | locus YCL061C, strain MRC1, active compounds read low 1 | locus YCL069W, strain vba3, active compounds read low 0.976 | locus YCR088W, strain abp1, active compounds read low 0.992 | locus YDL005C, strain med2, active compounds read low 0.98 | locus YDL035C, strain GPR1, active compounds read low 0.968 | locus YDL040C, strain nat1, active compounds read low 0.987 | locus YDL074C, strain BRE1, active compounds read low 1.02 | locus YDL101C, strain DUN1, active compounds read low 1.01 | locus YDL134C, strain PPH21, active compounds read low 0.984 | locus YDL185W, strain tfp1, active compounds read low 1.01 | locus YDL192W, strain arf1, active compounds read low 1 | locus YDR001C, strain nth1, active compounds read low 0.992 | locus YDR069C, strain doa4, active compounds read low 1.01 | locus YDR101C, strain arx1, active compounds read low 1.02 | locus YDR137W, strain rgp1, active compounds read low 1.05 | locus YDR150W, strain NUM1, active compounds read low 0.983 | locus YDR159W, strain sac3, active compounds read low 0.977 | locus YDR162C, strain NBP2, active compounds read low 0.985 | locus YDR195W, strain ref2 1.01 | locus YDR297W, strain sur2, active compounds read low 0.996 | locus YDR318W, strain mcm21, active compounds read low 1.04 | locus YDR334W, strain swr1, active compounds read low 0.971 | locus YDR335W, strain msn5, active compounds read low 0.993 | locus YDR388W, active compounds read low 1 | locus YDR392W, strain spt3, active compounds read low 0.973 | locus YDR502C, strain sam2, active compounds read low 1 | locus YEL003W, strain gim4, active compounds read low 0.985 | locus YEL037C, strain rad23, active compounds read low 0.977 | locus YEL061C, strain CIN8 (second series), active compounds read low 0.98 | locus YEL061C, strain CIN8, active compounds read low 0.989 | locus YER015W, strain faa2, active compounds read low 0.998 | locus YER016W, strain bim1, active compounds read low 0.992 | locus YER110C, active compounds read low 0.985 | locus YER111C, strain swi4, active compounds read low 0.999 | locus YER155C, strain BEM2 (second series), active compounds read low 0.995 | locus YER155C, strain BEM2, active compounds read low 1.02 | locus YER167W, strain BCK2, active compounds read low 0.982 | locus YFR010W, strain ubp6, active compounds read low 0.995 | locus YGL078C, strain dbp3, active compounds read low 1 | locus YGL086W, strain mad1, active compounds read low 1.02 | locus YGL167C, strain pmr1, active compounds read low 1.01 | locus YGL173C, strain kem1, active compounds read low 1.01 | locus YGL227W, strain vid30, active compounds read low 0.987 | locus YGL240W, strain doc1, active compounds read low 1.01 | locus YGL248W, strain PDE1, active compounds read low 0.983 | locus YGL253W, strain hxk2, active compounds read low 0.987 | locus YGR078C, strain PAC10, active compounds read low 1.04 | locus YGR135W, strain pre9, active compounds read low 1.05 | locus YGR229C, strain SMI1, active compounds read low 1.03 | locus YGR252W, strain gcn5, active compounds read low 0.919 | locus YHR013C, strain ard1, active compounds read low 1.04 | locus YHR027C, strain rpn1, active compounds read low 1.01 | locus YHR030C, strain SLT2, active compounds read low 0.997 and 1 | locus YHR079C, strain IRE1 (second series), active compounds read low 1.01 | locus YHR079C, strain IRE1, active compounds read low 1.03 | locus YHR094C, strain hxt1, active compounds read low 0.999 | locus YHR129C, strain ARP1, active compounds read low 1.01 | locus YHR142W, strain chs7, active compounds read low 1.01 | locus YHR200W, strain rpn10, active compounds read low 1.02 | locus YIL066C, strain RNR3, active compounds read low 0.982 | locus YIL073C, strain SPO22, active compounds read low 1.01 | locus YIL125W, strain kgd1, active compounds read low 0.984 | locus YIR030C, strain dcg1, active compounds read low 0.996 | locus YJL092W, strain hpr5, active compounds read low 0.978 | locus YJL095W, strain BCK1 (second series), active compounds read low 1 | locus YJL095W, strain BCK1, active compounds read low 1.05 and 0.999 | locus YJL115W, strain asf1, active compounds read low 0.973 | locus YJL129C, strain trk1, active compounds read low 0.949 | locus YJL134W, strain LCB3, active compounds read low 0.991 | locus YJL154C, strain vps35, active compounds read low 0.977 | locus YJL164C, strain tpk1, active compounds read low 1.02 | locus YJL166W, strain qcr8, active compounds read low 0.988 | locus YJL168C, strain set2, active compounds read low 1 | locus YJL187C, strain SWE1 (second series), active compounds read low 0.996 | locus YJL187C, strain SWE1, active compounds read low 0.99 | locus YJR043C, strain POL32, active compounds read low 1.05 | locus YJR066W, strain TOR1, active compounds read low 0.971
